Laboratory results reported in PubChem BioAssay (NCI).
This is part of a sample that, as a whole, favours compounds with a hit. Of some 83,000 tested, about 20% had one in any assay.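 Single-concentration screen, 48 h exposure, 96-well plates. Endpoint: percent growth. Below 10 = active.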 Activity calls are given as the source filed them.

What was measured:
Test in all cases: NCI-60 one-dose screen, 48 h (100 = growth as untreated, 0 = no growth, -100 = all killed)
Conditions in all cases: 10 µM unless noted
HCT-15 colon = tested on: HCT-15 colon
HT29 colon = tested on: HT29 colon
SNB-75 CNS = tested on: SNB-75 CNS
SNB-19 CNS = tested on: SNB-19 CNS
U251 CNS = tested on: U251 CNS
PC-3 prostate = tested on: PC-3 prostate
SK-MEL-5 melanoma = tested on: SK-MEL-5 melanoma
UACC-62 melanoma = tested on: UACC-62 melanoma
LOX IMVI melanoma = tested on: LOX IMVI melanoma
SK-MEL-28 melanoma = tested on: SK-MEL-28 melanoma
SK-MEL-2 melanoma = tested on: SK-MEL-2 melanoma
EKVX NSCLC = tested on: EKVX NSCLC
SN12C renal = tested on: SN12C renal
UO-31 renal = tested on: UO-31 renal
TK-10 renal = tested on: TK-10 renal
ACHN renal = tested on: ACHN renal
CAKI-1 renal = tested on: CAKI-1 renal
A498 renal = tested on: A498 renal
CCRF-CEM leukemia = tested on: CCRF-CEM leukemia
MOLT-4 leukemia = tested on: MOLT-4 leukemia

Measured: growth

N#CC1=C(c2ccco2)Nc2c(c(-c3ccccc3)nn2-c2ccccc2)C12C(=O)Nc1ccc(Br)cc12 (centres undefined)
inactive: HCT-15 colon 38.6% | HT29 colon 49.5% | SNB-19 CNS 60% | PC-3 prostate 24.1% | SK-MEL-5 melanoma 59% | UACC-62 melanoma 51.5% | LOX IMVI melanoma 21.3% | SK-MEL-28 melanoma 67.5% | SK-MEL-2 melanoma 87% | EKVX NSCLC 56.2% | UO-31 renal 59.8% | TK-10 renal 65.9% | ACHN renal 49.3% | CAKI-1 renal 55.9% | A498 renal 124% | CCRF-CEM leukemia 35.5% | MOLT-4 leukemia 36.2%
active: SNB-75 CNS -8.95% | U251 CNS 1.85% | SN12C renal 5.11%

O=C1Nc2cc(-c3ccc(NS(=O)(=O)c4ccc([N+](=O)[O-])cc4)cc3)ccc2/C1=C/c1ccc[nH]1
inactive: HCT-15 colon 11% | SNB-75 CNS 34.1% | SNB-19 CNS 31.1% | PC-3 prostate 25.7% | SK-MEL-5 melanoma 24.2% | SK-MEL-2 melanoma 13.9% | UO-31 renal 34.9% | CCRF-CEM leukemia 27.5% | MOLT-4 leukemia 15.8%
active: HT29 colon -17.3% | U251 CNS -62.4% | UACC-62 melanoma 0.956% | LOX IMVI melanoma -20.6% | SK-MEL-28 melanoma 9.97% | EKVX NSCLC 3.18% | SN12C renal -17.7% | TK-10 renal -2.87% | ACHN renal -62.5% | CAKI-1 renal -17.4% | A498 renal -33.6%

O=C1/C(=C/c2cccc3c2OCO3)Cc2c(F)cc(Br)cc21
inactive: HCT-15 colon 102% | HT29 colon 118% | SNB-75 CNS 97.1% | SNB-19 CNS 103% | U251 CNS 105% | PC-3 prostate 107% | SK-MEL-5 melanoma 101% | UACC-62 melanoma 91.8% | LOX IMVI melanoma 99.8% | SK-MEL-28 melanoma 115% | SK-MEL-2 melanoma 111% | EKVX NSCLC 94.4% | SN12C renal 111% | UO-31 renal 90% | TK-10 renal 115% | ACHN renal 108% | CAKI-1 renal 94.6% | CCRF-CEM leukemia 103% | MOLT-4 leukemia 106%

FC(F)(F)c1cc2c(Cl)ncnc2n1CCC1CCOCC1
active: HCT-15 colon -37.7% | SNB-75 CNS -91.1% | SNB-19 CNS -99% | U251 CNS -14.4% | PC-3 prostate 2.75% | SK-MEL-5 melanoma -83.7% | UACC-62 melanoma -34.5% | LOX IMVI melanoma -97% | SK-MEL-28 melanoma -0.403% | SK-MEL-2 melanoma -91.2% | UO-31 renal -92.9% | ACHN renal -44.2% | CCRF-CEM leukemia -14.5% | MOLT-4 leukemia -38.4%
inactive: HT29 colon 48.5% | EKVX NSCLC 77% | SN12C renal 40.7% | TK-10 renal 98.3% | CAKI-1 renal 80.3% | A498 renal 97.8%
